A selection: hits, their analogues and other compounds. The true share with any hit is near 19%.
TDP1 cell noCPT – qHTS for Inhibitors of human tyrosyl-DNA phosphodiesterase 1 (TDP1): qHTS in cells in absence of CPT; 420,000 compounds, 15% hits; DT40 Tdp1-/- hTDP1 cells, no CPT, ATP luminescence, 48 h; Potency, µM (titrated, usually from 46.2 µM), inactives show at the top dose activity change, negative = growth inhibition, actives largely listed as inhibitors; further: potency means the concentration at half of the fitted maximal effect; on the % scale 0 is the no-effect control and ±100 the full control effect; nearly all actives have a fitted effect of over 55% in size
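Chicken DT40 Tdp1-/- cells stably complemented with human TDP1 were seeded at 400 cells/well with DMSO in place of 20 nM camptothecin. After compound pinning, cells grew at least 48 hr at 37 °C; viability read by CellTiter-Glo luminescence.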
TDP1 cell CPT – DT40-hTDP1 cell growth loss with CPT. chicken DT40 Tdp1-/-;hTDP1 cells + 20 nM CPT, ATP luminescence, 48 h. Potency, µM (top dose mostly 46.2 µM), without a hit: at the highest dose activity change, negative = growth inhibition, actives largely listed as inhibitors. 420,000 compounds, 12% hits. AID 686979; further: potency means the concentration at half of the fitted maximal effect; on the % scale 0 is the no-effect control and ±100 the full control effect; nearly all actives have a fitted effect of over 55% in size
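Cell growth measured by CellTiter-Glo luminescence after a minimum 48 h, 37 C compound exposure with 20 nM CPT in Tdp1-knockout DT40 cells stably expressing hTDP1, seeded 400/well; qHTS titration format.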
TDP1 block – blocks human tyrosyl-DNA phosphodiesterase 1; Q9NUW8; Potency, µM (doses to about 130 µM), inactives show top-dose activity change, negative = inhibition, usual class: inhibitors; 350,000 compounds, 0.28% hits; AID 485290; recombinant TDP1, AlphaScreen DNA substrate cleavage; further: potency means the concentration at half of the fitted maximal effect; on the % scale 0 is the no-effect control and ±100 the full control effect; nearly all actives have a fitted effect of over 40% in size
Target sequence (Q9NUW8 whole entry, looked up): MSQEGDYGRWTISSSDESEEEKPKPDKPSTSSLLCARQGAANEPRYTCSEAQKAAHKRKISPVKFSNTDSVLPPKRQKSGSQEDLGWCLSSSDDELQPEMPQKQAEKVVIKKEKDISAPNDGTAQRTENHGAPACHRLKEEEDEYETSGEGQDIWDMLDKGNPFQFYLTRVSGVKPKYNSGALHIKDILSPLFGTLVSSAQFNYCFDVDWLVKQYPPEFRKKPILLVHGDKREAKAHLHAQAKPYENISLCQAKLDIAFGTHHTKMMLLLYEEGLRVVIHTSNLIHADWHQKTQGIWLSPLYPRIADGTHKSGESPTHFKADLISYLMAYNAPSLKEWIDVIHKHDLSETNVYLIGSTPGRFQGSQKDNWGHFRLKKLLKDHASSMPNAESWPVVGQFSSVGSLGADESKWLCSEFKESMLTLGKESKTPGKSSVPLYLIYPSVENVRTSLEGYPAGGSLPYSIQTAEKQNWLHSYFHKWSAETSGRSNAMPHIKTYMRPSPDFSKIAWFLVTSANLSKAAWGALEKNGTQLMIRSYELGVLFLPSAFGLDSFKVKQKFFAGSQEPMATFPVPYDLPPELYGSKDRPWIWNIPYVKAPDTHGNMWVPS
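Here, a 5' biotin and 3' phosphotyrosine-FITC DNA oligonucleotide reports Tdp1 activity: intact substrate bridges AlphaScreen beads, while cleavage leaves a 3' phosphate and drops signal. All incubations at room temperature.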
IL-1B inflam inh – inhibitors of inflammasome signaling (IL-1 beta secretion); AID 743279; activity change, % at 57.5 µM; THP-1 LPS/ATP IL-1B secretion, AlphaLISA, 16 h; active compounds read low; 360,000 compounds, 4.7% hits; in the data active means activity change below about -50%; inconclusive means mostly about -30% to -49%; further: on the % scale 0 is the no-effect control and ±100 the full control effect
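Secreted IL-1B measured by AlphaLISA bead assay after 16 h compound exposure of THP-1 cells; compounds (final up to 57.5 uM) added 1 h before LPS (250 ng/mL) and ATP (1.25 mM) stimulation; lower signal means less secretion.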
TGFb inhibitor – blocks TGF-b signaling | AID 588855 | Potency, µM (top dose mostly 46.1 µM), for inactives: at the top dose activity, negative = inhibition, usual class: inhibitors | 410,000 compounds, 1.2% hits | HepG2 CAGA-GFP TGF-b/SMAD3 reporter, GFP fluorescence, 18 h; TGF-beta stimulated, 500 pg/mL final; further: potency means the concentration at half of the fitted maximal effect; on the % scale 0 is the no-effect control and ±100 the full control effect; nearly all actives have a fitted effect of over 65% in size
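Using HEPG2 CAGA-GFP reporter cells at 1000 cells/well, we pinned test compounds, stimulated with recombinant TGF-beta (500 pg/mL final) and measured total well GFP after 18 h.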
HepG2 viability – kills HepG2 cells in TGF-b inhibitor counter-screen. Potency, µM (titrated, usually from 46.1 µM), for the others: at the highest dose activity change, negative = cytotoxicity, actives largely listed as cytotoxic. 410,000 compounds, 0.76% hits. HepG2 CAGA-GFP viability, ATP luminescence, 18 h; further: potency means the concentration at half of the fitted maximal effect
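CellTiter-Glo luminescence gave cytotoxicity after 18 hours at 37 degrees C. The cells were HepG2 CAGA-GFP in 1% FBS DMEM, stimulated with 500 pg/mL TGF-beta after compound addition. %Activity was normalised to no-cell wells (complete cell-killing) and DMSO (no toxicity), and curves were fitted and classified.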
* marks the source's active call; other numbers are inactive results; ? = inconclusive; . = no result given; [ ] = remark or other dose. Unless noted, the call rests on the fitted dose curve; in most records, active means well fitted curve in the direction sought with a large enough effect; inconclusive means small, poorly fitted or top-dose-only effect, or another doubt; inactive means no such curve, though single readings can be large; an effect the other way counts as inactive or inconclusive.

SMILES	TDP1 cell noCPT	TDP1 cell CPT	TDP1 block	IL-1B inflam inh	TGFb inhibitor	HepG2 viability
Cc1ccc(S(=O)(=O)c2nc(S(=O)(=O)c3ccc(C)cc3)c(NCCCOC(C)C)s2)cc1	16µM*	?	-5%	.	0%	0%
CCOC(=O)c1cccc(NC(=O)CN2C(=O)C3C4C=CC(C4)C3C2=O)c1 (configuration not stated)	-5%	2%	4%	-95*	-1%	-18%
Cn1c2c(c(=O)[nH]c1=O)C(c1ccc(O)cc1)C1=C(N2)c2ccccc2C1=O (configuration not stated)	23µM*	10µM*	6%	?	-42%	-13%
Cc1csc(=O)n1CC(=O)OCC(=O)c1c(N)n(CC(C)C)c(=O)n(C)c1=O	23µM*	?	0%	12	?	5%
CCOc1ncccc1C(=O)N1CCN(c2ccc(C(F)(F)F)cn2)CC1	10µM*	?	-4%	28	1%	5%
CO[C@H]1COC(=O)[C@H](C)COC(=O)[C@@H](OCc2ccccc2)/C=C\[C@@H]1C	.	.	4%[21 µM]	.	.	.
O=c1[nH]c(-c2ccccc2)cs1	-21%	-30%	-3%	16	11%	-2%
CCCOc1ccc(C2C(=O)N(C3CCCCCC3)CC(=O)N2Cc2ccccc2OC)cc1OC (configuration not stated)	16µM*	26µM*	3%	.	?	-25%
CCn1c(=S)sc2c(=O)n(CC(=O)NC(C)CCc3ccccc3)c(C)nc21 (configuration not stated)	29µM*	?	3%	9	15%	-9%
CCOC(=O)C1=C[C@@H](C(C)C)N(S(=O)(=O)c2ccc(C)cc2)[C@H]1c1ccc(C(C)C)cc1	18µM*	?	.	4	?	-28%
CC(C)C(OC(=O)c1nsc(Cl)c1Cl)C(=O)NCc1ccccc1 (configuration not stated)	0%	-3%	-1%	-2	12%	-13%
O=C(/C=C/c1ccc2c(c1)OCO2)c1ccccc1	.	.	6%	.	.	.
COc1ccc(-n2nnc(-c3nc(-c4ccc5c(c4)OCO5)no3)c2C)cc1Cl	-3%	-3%	-3%	.	.	2%
Cc1ccc(CNS(=O)(=O)c2c(C)nc3sc(C)cn3c2=O)cc1	-26%	?	3%	.	15%	-5%
CC1Cc2ccccc2N1C(=O)c1ccc(N2CCCC2)c([N+](=O)[O-])c1 (configuration not stated)	?	?	5%	-82*	-25%	-40%
CCOC(=O)[C@H]1[C@H]2COc3ccc(Br)cc3[C@@H]2N2C(=O)CN(Cc3ccccc3)C(=O)[C@@]12C	26µM*	?	0%	-26	?	-5%
CCN(CC)C(=O)c1sc2c(c1C)c(=O)n(-c1ccc(C)c(C)c1)c(=O)n2Cc1cccc(Cl)c1	?	21µM*	0%	.	-9%	-3%
O=C(NCc1ccccc1)c1ccc2c(c1)CCN2S(=O)(=O)c1ccc(Cl)cc1	?	?	0%	.	?	-1%
Cc1ccc(C)c(N2CCN(C(=O)C3CCN(c4nc(-c5ccc(C(C)C)cc5)no4)CC3)CC2)c1	10µM*	?	0%	.	-32%	-25%
Cc1nc2nc(C)c(NS(=O)(=O)c3ccc(CC(C)C)cc3)c(=O)n2[nH]1	0%	-7%	5%	9	15%	-11%
Cc1ccsc1CN(C)CC(=O)Nc1ccc([N+](=O)[O-])cc1Cl	?	-4%	7%	-79*	1%	-9%
Cc1[nH]n(C(N)=S)c(=O)c1N=Nc1ccc([N+](=O)[O-])cc1Cl	2.9µM*	?	.	21	0%	10%
Cc1ccc(-c2cc3ccccc3nc2N)cc1	26µM*	16µM*	.	21	?	-38%
CC(=O)Cc1nsc(NC(=O)c2ccc(-c3cccc(Cl)c3)o2)n1	16µM*	16µM*	8%	-29	6%	-1%
O=C(c1ccc(Cn2c(=O)[nH]c3ccccc3c2=O)cc1)N1CCN(c2ccc(F)cc2)CC1	?	?	8%	-20	3%	-26%
SMILES	TDP1 cell noCPT	TDP1 cell CPT	TDP1 block	IL-1B inflam inh	TGFb inhibitor	HepG2 viability
CCn1c(SCC(=O)NCc2ccco2)nnc1-c1cccs1	-5%	1%	50µM*	19	2%	0%
CCOC1=C2[C@H](c3ccccc3)N(S(=O)(=O)c3ccccc3)C[C@H]2n2c(=O)n(-c3ccccc3)c(=O)n2C1	-23%	-29%	.	-7	?	-19%
NC(=O)c1c(-c2ccc(Cl)cc2Cl)csc1NC(=O)Cc1ccccc1	9.2µM*	8.2µM*	3%	-3	-21%	4%
CCCCCCCNC(=O)C1(CC2CC(c3ccc(Cl)cc3)=NO2)CCN(C(=O)c2ccccc2)CC1 (configuration not stated)	?	?	.	?	-2%	8%
Cc1cccc(-c2nc(C(N)=O)c3c(n2)n(-c2ccc4c(c2)OCO4)c(=O)n3C)c1	1.8µM*	?	6%	.	?	-9%
Cn1c(NCCc2ccccc2)cc(=O)n(C)c1=O	-16%	0%	5%	-11	11%	9%
COc1ccc(NC(=O)CSc2ccccc2)c(OC)c1	?	5%	3%	12	7%	-1%
CCc1cccc2c(-c3ccccc3)nc(SCC(=O)Nc3ccc(OC)cc3)nc12	5%	-11%	5%	.	12%	-2%
Nc1ccc(S(=O)(=O)N2CCOCC2)cc1	1%	5%	1%	.	1%	-2%
CN1C(=O)/C(=C/c2cc(N=Nc3ccccc3)ccc2O)SC1=S	23µM*	?	8%	27	?	-10%
COC1CCN(Cc2cn(Cc3ccccc3)nc2-c2cc3ccccc3o2)CC1	26µM*	?	-1%	?	?	-20%
Cc1ccc(/C=C2\SC(=S)N(CCCC(=O)Nc3ccccn3)C2=O)cc1	?	?	8%	21	4%	-12%
Cc1cc(OCCn2c(C3CC(=O)N(Cc4ccc(F)cc4)C3)nc3ccccc32)ccc1Cl (configuration not stated)	26µM*	?	6%	.	13µM*	-102%
